For the experiment, the target named is T1, Serine/threonine-protein kinase Sgk2 (Homo sapiens) (UniProt Q9HBY8).
T1 sequence (whole entry): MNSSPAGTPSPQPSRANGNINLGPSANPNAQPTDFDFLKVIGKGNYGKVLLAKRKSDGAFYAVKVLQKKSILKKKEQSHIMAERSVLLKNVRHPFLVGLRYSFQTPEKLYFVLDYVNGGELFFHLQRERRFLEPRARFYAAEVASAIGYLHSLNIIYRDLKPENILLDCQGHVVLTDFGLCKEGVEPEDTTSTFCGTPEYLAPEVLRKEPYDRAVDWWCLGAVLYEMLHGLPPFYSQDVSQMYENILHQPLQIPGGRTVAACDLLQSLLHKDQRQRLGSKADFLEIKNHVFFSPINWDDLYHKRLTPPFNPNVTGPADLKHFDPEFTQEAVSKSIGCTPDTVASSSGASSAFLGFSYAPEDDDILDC
To be noted: at 1 µM.
As to `c1cnn2ncc(-c3ccnc(NCCCN4CCOCC4)n3)c2c1`, the inhibition was found to be 5.05%.

`FC(F)(F)CNc1nccc(-c2cnn3ncccc23)n1`: the inhibition came to 0.87%.

With `CCS(=O)(=O)c1ccc(OC)c(Nc2ncc(-c3cccc(F)c3)o2)c1`, the inhibition was 1.18%.

On to `COc1ccc(Nc2ncc(-c3ccccc3)o2)cc1OC`, for which the inhibition is -0.37%.

For `Cc1nnc(-c2cccc(-c3ccc(C(=O)NCC4CC4)cc3)c2)o1`, the inhibition is 7.09%.

As for `COc1cc(N2CCN(C(C)C)CC2)ccc1Nc1nc(Nc2cccc3ncccc23)c2cc[nH]c2n1`, the inhibition was -0.85%.

As for `Cn1c(-c2nonc2N)nc2cnccc21`, the inhibition came out at 10.7%.

On to `CC1=C(C(=O)Nc2ccc3[nH]nc(C)c3c2)C(c2ccc(C(F)(F)F)cc2)CC(=O)N1` (configuration not stated), for which the inhibition stood at 5.99%.

With `CN1CCC(n2cnc(-c3ccc(F)cc3)c2-c2ccnc(NCCO)n2)CC1`, the inhibition was 5.93%.

With `COc1cc(Nc2ncc(-c3ccccc3)o2)cc(OC)c1`, the inhibition is 4.37%.

In the case of `CC1=C(C(=O)Nc2ccc3[nH]ncc3c2)C(c2ccc(F)cc2)N=C(c2ccc(C(F)(F)F)nc2)N1` (configuration not stated), the inhibition came out at 4.47%.

As for `Cc1ccc(-c2cc3c(NC(=O)C4CC4)ncnc3o2)cc1`, the inhibition came to 8.63%.

For the compound `O=C1Nc2ccccc2/C1=C1\CCc2cc(O)ccc21`, the inhibition came to 10.2%.

Turning to `CN(C)CCNC(=O)Nc1ccc(N(C)c2ccnc(Nc3ccc(CS(C)(=O)=O)cc3)n2)cc1`, the inhibition was -2.21%.

Take `CS(=O)(=O)CCNCc1ccoc1-c1ccc2ncnc(Nc3ccc(OCc4ccccc4)cc3)c2c1`: the inhibition was -3.3%.

Regarding `CS(=O)(=O)Nc1ccc(-c2ccc3c(NC(=O)C4CC4)n[nH]c3c2)cc1`, the inhibition stood at 4.06%.

As for `O=C(Nc1n[nH]c2nnc(-c3cccnc3)cc12)C1CC1`, the inhibition is 3.04%.

A word on the inhibition: it is the change of the read-out against control, counted positive when it falls.

The values above are taken from ChEMBL document CHEMBL1961873, “Compounds: GSK PKIS; Assays: Nanosyn kinase panel” (2012).
